# Assay results published in the supplement of paper PMC11150407.
# The whole screen tested about 2,100 compounds, of which about 180 (8.6%) showed an effect of 50% or more. What follows is part of a selection rich in strong results, with near analogues and random picks from the rest.
# System: MOLM1 and UCSD/AML1 (averaged)
# Experiment: cell viability relative to DMSO control (POC); higher = less growth inhibition
# Settings: 1 µM; 72 h
# Experimental: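 Primary viability screen in the 3q26 EVI1-high AML cell lines MOLM1 and UCSD/AML1 (1.5e3 cells/well, 384-well), compounds at 1 uM for 72 h. ATP CellTiter-Glo read-out given as percent of viable cells over DMSO control (POC), averaged over duplicates. DMSO was the negative control and 5 uM etoposide the positive control. This mapping covers the MicroSource Spectrum and Selleck anticancer libraries (drug names).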
row,Structure (SMILES),cell viability [%]
1,C[C@@H]1C[C@H](O)[C@@]2(O)[C@]13CC(=O)OC[C@@]2(C)[C@@](C)(O)C(=O)C3,92.3
2,Cc1[nH]c2ccccc2c1CN(C)C,109
3,CC(C)=CCC[C@]1(C)C=Cc2c(O)c3c(c(CC=C(C)C)c2O1)O[C@]12C(=C[C@@H]4C[C@H]1C(C)(C)O[C@@]2(C/C=C(/C)C(N)=O)C4=O)C3=O,13.2
4,N[C@@H]1C[C@H]1c1ccccc1.N[C@H]1C[C@@H]1c1ccccc1,93.1
5,CC(=O)O[C@@H]1C[C@H]2C(C)(C)C(=O)C=C[C@]2(C)[C@H]2CC[C@]3(C)C(=CC(=O)O[C@H]3c3ccoc3)[C@@]21C,75.1
6,COc1cc2c(cc1-c1cc3cc4ccoc4cc3oc1=O)OCO2,99.4
7,CC(=O)[C@H]1CC[C@H]2[C@@H]3CC[C@H]4C[C@H](O)CC[C@]4(C)[C@H]3CC[C@]12C,87.7
8,CC(=O)O[C@H]1C[C@H](O[C@H]2[C@@H](O)C[C@H](O[C@H]3[C@@H](O)C[C@H](O[C@H]4CC[C@@]5(C)[C@H](CC[C@@H]6[C@@H]5C[C@@H](O)[C@]5(C)[C@@H](C7=CC(=O)OC7)CC[C@]65O)C4)O[C@@H]3C)O[C@@H]2C)O[C@H](C)[C@H]1O[C@@H]1O[C@H](CO)[C@@H](O)[C@H](O)[C@H]1O,3.89
9,CCCCCCCCCc1ccc(O)cc1,105
10,Oc1cc(Cl)ccc1Oc1ccc(Cl)cc1Cl,95.1
11,C[C@]12CCC(=O)C=C1C=C[C@@H]1[C@@H]2CC[C@@]2(C)[C@H]1CC[C@@]2(O)CCC(=O)O,111
12,CC[C@@H](C(=O)[C@@H](C)[C@@H](O)[C@H](C)[C@@H]1O[C@@H]([C@@H](CC)C(=O)O)CC[C@@H]1C)[C@H]1O[C@]2(C=C[C@@H](O)[C@]3(CC[C@@](C)([C@H]4CC[C@](O)(CC)[C@H](C)O4)O3)O2)[C@H](C)C[C@@H]1C,20.9
13,CC(=O)O[C@@H]1C[C@@]2(C)[C@H](c3ccoc3)C[C@H]3O[C@]32[C@]2(C)C(=O)C(O)=C3C(C)(C)C(=O)C=C[C@]3(C)[C@@H]12,19.3
14,CC(=O)O[C@H]1CC[C@@]2(C)[C@H](CC[C@@H]3[C@@H]2CC[C@]2(C)[C@@H](C4=CC(=O)OC4)[C@@H](OC(C)=O)C[C@]32O)C1,2.29
15,Cc1nccc2c1[nH]c1cc(O)ccc12,81
16,COP(N)(=O)SC (stereo not drawn),111
17,O=C1CN=C(c2ccccc2Cl)c2cc([N+](=O)[O-])ccc2N1,87
18,CC1CC(Cl)CCC1C(=O)OC(C)(C)C (stereo not drawn),102
19,C[C@@H]1O[C@@H](O[C@H]2CC[C@]3(C=O)[C@H]4CC[C@]5(C)[C@@H](C6=CC(=O)OC6)CC[C@]5(O)[C@@H]4CC[C@]3(O)C2)[C@H](O)[C@H](O)[C@H]1O,1.83
20,CC1(C)C2CC(=O)[C@]3(C)C(CC[C@@]4(C)[C@H](c5ccoc5)OC(=O)[C@H]5O[C@]543)[C@@]2(C)C(=O)C[C@H]1O (stereo partly drawn),87.6
21,C=C(C)c1cc2cc(C(C)=O)c(O)cc2o1,104
22,CN[C@@H]1[C@@H](O)[C@@H](O[C@@H]2[C@@H](O)[C@H](O[C@H]3O[C@H]([C@@H](C)O)[C@@H](O)[C@H](O)[C@H]3N)[C@@H](N)C[C@H]2N)OC[C@]1(C)O,92
23,CC(=O)CC1CCCCN1 (stereo not drawn),102
24,CC[C@H]1[C@@H]2C[C@H]3[C@@H]4N(C)c5ccccc5[C@]45C[C@@H]([C@@H]2[C@H]5O)N3[C@@H]1O,109
25,c1cncc([C@@H]2CCCCN2)c1,107
26,CC(C)(C)C(=O)C(Oc1ccc(Cl)cc1)n1cncn1 (stereo not drawn),99.8
27,CO[C@H]1[C@H](O)[C@H](O[C@H]2CC[C@@]3(C=O)[C@H](CC[C@@H]4[C@@H]3CC[C@]3(C)[C@@H](C5=CC(=O)OC5)CC[C@]43O)C2)O[C@@H](C)[C@@H]1O,1.75

row,Structure (SMILES),cell viability [%]
1,C=CCC1(C(C)CCC)C(=O)NC(=S)NC1=O (stereo not drawn),89.9
2,C[C@]12CC[C@H]3[C@@H](CCC4=CC(=O)CC[C@@]43C)[C@@H]1CC[C@@H]2O,103
3,C=C[C@H]1CN2CC[C@H]1C[C@H]2[C@H](OC(=O)OCC)c1ccnc2ccc(OC)cc12,98.5
4,CC(=O)O[C@H]1C[C@@H](OC(C)=O)C(C)(C)C2C[C@@H](OC(C)=O)[C@]3(C)C(CC[C@@]4(C)[C@H](c5ccoc5)C(=O)[C@H]5O[C@]543)[C@]21C (stereo partly drawn),85.4
5,NCC(=O)c1ccccc1,130
6,C[C@]12C=CC(=O)C=C1CC[C@@H]1[C@@H]2CC[C@]2(C)C(=O)CC[C@@H]12,101
7,CC(=O)O[C@@H]1[C@H]2CC[C@H]3[C@@](C)(O)[C@@H]4C[C@H](O)C(C)(C)[C@@]4(O)[C@H](O)C[C@@]13C[C@@]2(C)O,100
8,C/C=C(\C)C(=O)O[C@H]1C[C@@H](OC(C)=O)[C@@]2(C(=O)OC)CO[C@H]3[C@@H](O)[C@@](C)([C@]45O[C@@]4(C)[C@H]4C[C@@H]5O[C@@H]5OC=C[C@@]54O)[C@H]4[C@]1(CO[C@]4(O)C(=O)OC)[C@@H]32,97.3
9,CC(C)[C@]12O[C@H]1[C@@H]1O[C@]13[C@]1(O[C@H]1C[C@H]1C4=C(CC[C@@]13C)C(=O)OC4)[C@@H]2O [Triptolide],2.21
10,CC(C)=CCC[C@]1(C)C=Cc2c(O)c3c(c(CC=C(C)C)c2O1)O[C@]12C(=C[C@@H]4C[C@H]1C(C)(C)O[C@@]2(C/C=C(/C)C(=O)O)C4=O)C3=O,1.06
11,COc1cc([C@@H]2c3cc4c(cc3[C@H](OC(C)=O)[C@H]3COC(=O)[C@@H]23)OCO4)cc(OC)c1OC,34.9
12,COc1c2c(cc3c1OCO3)CCN(C)C2,119
13,CO[C@H]1C[C@H](O[C@H]2CC[C@]3(C=O)[C@H]4CC[C@]5(C)[C@@H](C6=CC(=O)OC6)CC[C@]5(O)[C@@H]4CC[C@]3(O)C2)O[C@H](C)[C@H]1O,3.81
14,C/C=C/c1ccc2c(c1)OCO2,108
15,CC[C@@]1(O)C[C@H](O)c2c(cc3c(c2O)C(=O)c2c(O)ccc(O)c2C3=O)[C@H]1C(=O)OC,99.6
16,Cc1ncc(CNC(=O)N(CCCl)N=O)c(N)n1,111
17,C[C@]12CC[C@H](O)C[C@@H]1CC[C@@H]1[C@@H]2CC[C@]2(C)C(=O)CC[C@@H]12,98.7
18,O=C(NC(=O)c1ccccc1Cl)Nc1ccc(OC(F)(F)F)cc1,113
19,COc1cc([C@@H]2c3cc4c(cc3[C@H](O)[C@H]3COC(=O)[C@@H]23)OCO4)cc(OC)c1OC,12.3
20,CC(C)c1ccc2c(c1O)CC[C@H]1C3=C(CC[C@]21C)C(=O)OC3,89.3
21,O=c1c2ccccc2[se]n1-c1ccccc1,97.5
22,O=C([O-])c1ccccc1-c1c2cc(Br)c(=O)cc-2oc2[c]([Hg+])c([O-])c(Br)cc12.[Na+].[Na+].[OH-],87.1
23,CC[C@@H](C(=O)[C@@H](C)[C@@H](O)[C@H](C)[C@@H]1O[C@@H]([C@@H](CC)C(=O)O)CC[C@@H]1C)[C@H]1O[C@]2(C=C[C@@H](O)[C@]3(CC[C@@](C)([C@H]4CC[C@](O)(CC)[C@H](C)O4)O3)O2)[C@H](C)C[C@@H]1C [Salinomycin (Procoxacin)],68.4
24,CC(O)(CS(=O)(=O)c1ccc(F)cc1)C(=O)Nc1ccc(C#N)c(C(F)(F)F)c1 (stereo not drawn) [Bicalutamide (Casodex)],101
25,CN(CC[C@H](N)CC(=O)N[C@H]1C=C[C@H](n2ccc(N)nc2=O)O[C@@H]1C(=O)O)C(=N)N,114
26,C=CCc1ccc(OC)cc1,107
